Several values for one entry are separate records, joined by “and”; a condition that tells them apart may be missing. Equal values may be shown once. Out of some 5,500 compounds screened, about 2,000 (36%) were called active. Not shown: some 18% with an inconclusive outcome. Cut-off read from the data, not from the text of the source: active = normalized growth mostly below about 0.91 (no sharp cut-off); inconclusive = no clear call, values can overlap the other calls; inactive = mostly above about 0.92. The list shows a part of the results.
Assay: chemical genetic growth profiling, strain panel (AID 1159580);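 note: tested at 20 µM; growth read once vehicle control cultures reached saturation at 30 °C; 1 = growth at the plate median or of vehicle wells; lower values mean less growth of the strain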
Details: S. cerevisiae deletion strains, growth OD

Measured: normalized growth

CCCC1O[C@@H]2CC3C4CCC5=CC(=O)C=CC5(C)C4[C@@H](O)CC3(C)[C@]2(C(=O)CO)O1 (stereo partly specified)
inactive: locus YAL013W, strain DEP1, active compounds read low 1 | locus YAL021C, strain ccr4, active compounds read low 1.01 | locus YAL026C, strain drs2, active compounds read low 1.01 | locus YAL030W, strain snc1, active compounds read low 1.01 | locus YBL061C, strain skt5, active compounds read low 1 | locus YBR009C, strain hhf1, active compounds read low 0.995 | locus YBR021W, strain FUR4, active compounds read low 1 | locus YBR023C, strain chs3, active compounds read low 1.02 | locus YBR171W, strain sec66, active compounds read low 1.01 | locus YBR229C, strain ROT2, active compounds read low 1 | locus YBR231C, strain swc5, active compounds read low 1 | locus YBR279W, strain paf1, active compounds read low 1.01 | locus YCL011C, strain gbp2, active compounds read low 0.996 | locus YCL016C, strain dcc1, active compounds read low 1.01 | locus YCL029C, strain bik1, active compounds read low 1.01 | locus YCL069W, strain vba3, active compounds read low 1.01 | locus YCR088W, strain abp1, active compounds read low 1.01 | locus YDL005C, strain med2, active compounds read low 0.985 | locus YDL035C, strain GPR1, active compounds read low 0.994 | locus YDL040C, strain nat1, active compounds read low 1.01 | locus YDL074C, strain BRE1, active compounds read low 1 | locus YDL101C, strain DUN1, active compounds read low 1.01 | locus YDL134C, strain PPH21, active compounds read low 1 | locus YDL185W, strain tfp1, active compounds read low 1.01 | locus YDL192W, strain arf1, active compounds read low 1.02 | locus YDR001C, strain nth1, active compounds read low 0.993 | locus YDR069C, strain doa4, active compounds read low 1 | locus YDR101C, strain arx1, active compounds read low 1.01 | locus YDR137W, strain rgp1, active compounds read low 0.989 | locus YDR150W, strain NUM1, active compounds read low 0.997 | locus YDR159W, strain sac3, active compounds read low 0.972 | locus YDR162C, strain NBP2, active compounds read low 1 | locus YDR195W, strain ref2 0.971 | locus YDR297W, strain sur2, active compounds read low 1.01 | locus YDR318W, strain mcm21, active compounds read low 1.03 | locus YDR334W, strain swr1, active compounds read low 1.03 | locus YDR335W, strain msn5, active compounds read low 1.01 | locus YDR388W, active compounds read low 1.02 | locus YDR392W, strain spt3, active compounds read low 1.04 | locus YDR502C, strain sam2, active compounds read low 1.02 | locus YEL003W, strain gim4, active compounds read low 1.02 | locus YEL037C, strain rad23, active compounds read low 0.995 | locus YEL061C, strain CIN8 (second series), active compounds read low 1.02 | locus YEL061C, strain CIN8, active compounds read low 1 | locus YER015W, strain faa2, active compounds read low 1.01 | locus YER016W, strain bim1, active compounds read low 1 | locus YER110C, active compounds read low 1.02 | locus YER111C, strain swi4, active compounds read low 1.02 | locus YER155C, strain BEM2 (second series), active compounds read low 1.05 | locus YER155C, strain BEM2, active compounds read low 0.989 | locus YER167W, strain BCK2, active compounds read low 1.01 | locus YFR010W, strain ubp6, active compounds read low 0.987 | locus YGL078C, strain dbp3, active compounds read low 1.01 | locus YGL086W, strain mad1, active compounds read low 1 | locus YGL167C, strain pmr1, active compounds read low 1.01 | locus YGL173C, strain kem1, active compounds read low 1 | locus YGL227W, strain vid30, active compounds read low 1 | locus YGL240W, strain doc1, active compounds read low 0.982 | locus YGL248W, strain PDE1, active compounds read low 1.01 | locus YGL253W, strain hxk2, active compounds read low 1.02 | locus YGR078C, strain PAC10, active compounds read low 0.986 | locus YGR135W, strain pre9, active compounds read low 0.998 | locus YGR229C, strain SMI1, active compounds read low 0.992 | locus YGR252W, strain gcn5, active compounds read low 1.06 | locus YHR013C, strain ard1, active compounds read low 1.03 | locus YHR027C, strain rpn1, active compounds read low 1.01 | locus YHR030C, strain SLT2, active compounds read low 1 and 1.02 | locus YHR079C, strain IRE1 (second series), active compounds read low 1.01 | locus YHR079C, strain IRE1, active compounds read low 1.01 | locus YHR094C, strain hxt1, active compounds read low 1.02 | locus YHR129C, strain ARP1, active compounds read low 1 | locus YHR142W, strain chs7, active compounds read low 1.02 | locus YHR200W, strain rpn10, active compounds read low 1.03 | locus YIL066C, strain RNR3, active compounds read low 1.01 | locus YIL073C, strain SPO22, active compounds read low 1.07 | locus YIL125W, strain kgd1, active compounds read low 0.997 | locus YIR030C, strain dcg1, active compounds read low 1.02 | locus YJL092W, strain hpr5, active compounds read low 1 | locus YJL095W, strain BCK1 (second series), active compounds read low 1.01 | locus YJL095W, strain BCK1, active compounds read low 0.994 and 1.02 | locus YJL115W, strain asf1, active compounds read low 1 | locus YJL129C, strain trk1, active compounds read low 0.98 | locus YJL134W, strain LCB3, active compounds read low 1 | locus YJL154C, strain vps35, active compounds read low 1.01 | locus YJL164C, strain tpk1, active compounds read low 1 | locus YJL166W, strain qcr8, active compounds read low 1.01 | locus YJL168C, strain set2, active compounds read low 1.02 | locus YJL187C, strain SWE1 (second series), active compounds read low 1 | locus YJL187C, strain SWE1, active compounds read low 1.02 | locus YJR043C, strain POL32, active compounds read low 1 | locus YJR066W, strain TOR1, active compounds read low 0.978

Source: PubChem BioAssay AID1159580 (chemical genetic matrix, 2015)
